Assay outcomes deposited in PubChem by Broad Institute.
An excerpt weighted towards active compounds, which were near 6.8% of everything screened.
Pf Dd2 inh – blocks growth of Plasmodium falciparum Dd2 parasites; P. falciparum Dd2 growth, SYBR Green, 72 h; stronger effect = lower value; AID 1159554; actives 2.3% (n = 94,000); activity change, % at 10 µM; in the data active = activity change below about -80%; inconclusive = no clear call, values can overlap the other calls
T cruzi growth-1 – inhibitors of T. cruzi proliferation | T. cruzi beta-gal in NIH3T3, GalScreen luminescence, 90 h | actives 5.9% (n = 77,000) | AID 624255 | inhibition, % at 8.34 µM;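 active = mean inhibition above about 93%, with at least 55% of replicates each passing it, limit read from the data, passing the limit was not always enough; inconclusive = only one of those two conditions holds; inactive = neither condition holds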
C diff growth – blocks growth of Clostridium difficile | Clostridium difficile clinical isolate growth, OD600, 24 h; stronger effect = lower value | growth activity, negative = inhibition, % at 16 µg/mL (by protocol) | actives 0.25% (n = 86,000);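 active = mean growth activity at or below -80% and every replicate also at or below -80%; inconclusive = mean at or below -80% but some replicate above -80%; inactive = mean growth activity above -80%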;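 also: 0% = DMSO wells and -100% = levofloxacin 16 µg/mL wells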
T cruzi growth-2 – Trypanosoma cruzi proliferation inhibition; T. cruzi beta-gal in NIH3T3, GalScreen luminescence, 90 h; AID 651739; shares compounds with T cruzi growth-1; actives 72% (n = 5,600); inhibition, % at 8.35 µM;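 active = mean replicate inhibition above about 95% and at least 55% of replicates individually reaching it, limit read from the data; inconclusive = only one of the two criteria is met; inactive = neither criterion is met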
T cruzi growth-3 – Trypanosoma cruzi proliferation inhibition; shares compounds with T cruzi growth-1; T. cruzi beta-gal in NIH3T3, GalScreen luminescence, 90 h; inhibition, % at 2.09 µM; actives 21% (n = 5,600); AID 651740;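 active = mean inhibition above about 95%, with at least 55% of replicates also reaching it, limit read from the data; inconclusive = meets just one of the two conditions; inactive = meets neither condition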;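 also: plate controls were neutral control median for no effect and positive control median for full effect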
3T3 cytotox – kills mouse NIH/3T3 fibroblasts; shares compounds with T cruzi growth-1; NIH/3T3 viability, CellTiter-Glo ATP luminescence, 90 h; cytotoxicity (signal decrease), % at 8.35 µM; actives 14% (n = 5,600); AID 651742;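 active = mean signal decrease across replicates above about 35% based on untreated-well scatter, with enough replicates individually passing, limit read from the data; inconclusive = no rule stated though some were filed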;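 also: 0% = median of neutral control wells and 100% = median of positive control wells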
3T3 cytotox 2 – NIH/3T3 (mouse) viability loss; inhibition, % at 24.9 µM; NIH/3T3 viability, CellTiter-Glo ATP luminescence, 90 h; actives 56% (n = 5,600); shares compounds with T cruzi growth-1; AID 651744;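 active = mean loss of cell viability signal at or above a set limit, and enough replicates individually reaching it; inconclusive = meets only the mean limit or only the replicate share; inactive = meets neither condition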;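 also: 0% = median of neutral control wells and 100% = median of positive control wells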
Starred values were filed as active, the others as inactive; ? = inconclusive; . = no result given; ! = not active in a repeat.

SMILES | Pf Dd2 inh | T cruzi growth-1 | C diff growth | T cruzi growth-2 | T cruzi growth-3 | 3T3 cytotox | 3T3 cytotox 2
C[C@@H]1CN([C@@H](C)CO)C(=O)c2cc(C#Cc3ccccc3F)cnc2O[C@H]1CN(C)C(=O)C1CCCCC1 | -33 | . | -23 | . | . | . | .
O=C(N[C@H]1CC[C@@H](CCn2cc(-c3ccccc3F)nn2)O[C@H]1CO)c1ccc2c(c1)OCO2 | -57 | 112* | . | 10 | 3 | -2 | 22
COC(=O)[C@H]1[C@H](CO)[C@H]2Cn3c(cccc3=O)[C@H]2N1C(=O)C1CCCCC1 | 15 | -7 | -3 | . | . | . | .
C[C@@H]1CN([C@@H](C)CO)S(=O)(=O)c2ccc(Br)cc2O[C@H]1CN(C)Cc1ccccn1 | 19 | 107*! | 2 | 89 | 17 | 5 | 53*
CN(C)CC(=O)N[C@@H]1C=C[C@@H](CC(=O)O)O[C@@H]1CO | 24 | . | 2 | . | . | . | .
CC(C)CC#Cc1ccc2c(c1)O[C@@H](CN(C)C(=O)c1ccccc1F)[C@H](C)CN([C@@H](C)CO)S2(=O)=O | -82* | 105* | 4 | 106* | 106* | ? | 106*
C[C@@H]1CN([C@H](C)CO)C(=O)c2cc(N(C)C)ccc2O[C@@H](C)CCCCO[C@@H]1CN(C)Cc1ccc(C(=O)O)cc1 | 35 | 8 | 3 | . | . | . | .
C[C@@H]1CN([C@@H](C)CO)S(=O)(=O)c2ccc(C#CC3CCCC3)cc2O[C@@H]1CN(C)C(=O)c1cccc(F)c1 | -40 | 118* | . | 102* | 98* | 19 | 106*
COc1cccc(NC(=O)N(C)C[C@@H]2Oc3ncc(C#Cc4ccncc4)cc3C(=O)N([C@@H](C)CO)C[C@H]2C)c1 | 2 | . | 0 | . | . | . | .
CCCN1C[C@H](C)[C@H](OC)CN(C)C(=O)c2ccc(NC(=O)C3CCC3)cc2OC[C@H]1C | -8 | 7 | . | . | . | . | .
C[C@@H]1CN([C@@H](C)CO)S(=O)(=O)c2ccc(-c3ccccc3F)cc2O[C@H]1CN(C)C | -18 | 114* | 4 | 54 | 17 | 23 | 77*
COc1cccc(S(=O)(=O)N(C)C[C@@H]2Oc3ncc(C#Cc4ccc(F)cc4)cc3C(=O)N([C@H](C)CO)C[C@@H]2C)c1 | -54 | 108* | -2 | 103* | 63 | 22 | 12
CC(C)NC(=O)Nc1ccc2c(c1)C(=O)N(C)[C@@H]1CC[C@@H](CC(=O)NCC(F)(F)F)O[C@@H]1CO2 | 20 | -5 | -4 | . | . | . | .
C[C@@H]1CN([C@@H](C)CO)C(=O)c2cccc(NC(=O)c3cnccn3)c2O[C@@H]1CN(C)C | -25 | . | 0 | . | . | . | .
COc1ccccc1-c1ccc([C@@H]2[C@H](CO)N3CCCCN(C(=O)CN4CCOCC4)C[C@@H]23)cc1 | -1 | 56 | -8 | . | . | . | .
O=C(C[C@H]1CC[C@@H]2[C@H](COC[C@@H](O)CN2C(=O)c2ccccc2F)O1)NCc1ccc(-c2ccccc2)cc1 | -53 | . | -3 | . | . | . | .
CC(C)CC#Cc1ccc2c(c1)O[C@@H](CN(C)C(=O)NC1CCCC1)[C@@H](C)CN([C@@H](C)CO)S2(=O)=O | -21 | 120* | -17 | 101* | 84 | -19 | 104*
COc1ccccc1S(=O)(=O)N(C)C[C@@H]1Oc2cc(C#CCC(C)C)ccc2S(=O)(=O)N([C@H](C)CO)C[C@H]1C | -83* | 103* | 6 | 93 | 115* | 44* | 105*
C[C@H](CO)N1C[C@H](C)[C@H](CN(C)C(=O)C2CC2)Oc2ncc(C#Cc3cccc(F)c3)cc2C1=O | -18 | 61 | 3 | . | . | . | .
Cn1cnc(CCNC(=O)C[C@@H]2CC[C@H]3[C@@H](COC[C@H](O)CN3C(=O)Nc3ccc(C(F)(F)F)cc3)O2)c1 | -18 | 52 | 8 | . | . | . | .
O=C(C[C@H]1C[C@H]2c3cc(NC(=O)C4CCC4)ccc3O[C@H]2[C@H](CO)O1)NCc1cc(F)ccc1F | -34 | 42 | 3 | . | . | . | .
C[C@@H]1CN([C@@H](C)CO)C(=O)c2cc(NC(=O)C3CCCCC3)ccc2O[C@@H](C)CCCCO[C@@H]1CN(C)C(=O)Nc1ccc(C(F)(F)F)cc1 | ? | 92 | 11 | . | . | . | .
COc1cccc(-c2ccc3c(c2)O[C@@H](CN(C)C(=O)C2CCOCC2)[C@@H](C)CN([C@@H](C)CO)S3(=O)=O)c1 | -31 | . | -1 | . | . | . | .
Cc1cccc(-c2ccc([C@H]3[C@H](CO)N4CCCCN(CCC(F)(F)F)C[C@@H]34)cc2)c1 | -71 | 108* | 30 | ? | 90 | 26 | 104*
COc1ccc(S(=O)(=O)N2C[C@H](O)COC[C@H]3O[C@@H](CC(=O)NCc4ccc(Cl)c(Cl)c4)CC[C@@H]32)cc1 | 4 | 98* | 7 | 100* | 41 | 18 | 42*
SMILES | Pf Dd2 inh | T cruzi growth-1 | C diff growth | T cruzi growth-2 | T cruzi growth-3 | 3T3 cytotox | 3T3 cytotox 2
O=C(Nc1cc(F)ccc1F)N1CCCCN2[C@H](CO)[C@H](c3ccc(-c4ccncc4)cc3)[C@@H]2C1 | 12 | 76 | 4 | . | . | . | .
O=C(NCC[C@@H]1CC[C@@H](NC(=O)C2CCC2)[C@H](CO)O1)c1cc(Cl)cc(Cl)c1 | 11 | . | 2 | . | . | . | .
CN(C)CC(=O)N1[C@@H]2Cn3c(ccc(-c4ccccc4)c3=O)[C@H]1[C@@H](C(=O)N1CCOCC1)[C@@H]2CO | 12 | -3 | -2 | . | . | . | .
CCC(=O)N(C)C[C@H]1Oc2cc(C#CCC3CCCC3)ccc2S(=O)(=O)N([C@H](C)CO)C[C@@H]1C | -35 | 75 | 12 | . | . | . | .
O=C(c1ccccn1)N1C[C@H]2[C@@H](c3ccccc31)[C@H](CO)N2C(=O)C1CC1 | 17 | -6 | -1 | . | . | . | .
CO[C@H]1CN(C)C(=O)c2ccc(NC(=O)Nc3cc(Cl)cc(Cl)c3)cc2OC[C@@H](C)NC[C@H]1C | -24 | -27 | -53 | . | . | . | .
COc1ccc(NC(=O)N(C)C[C@@H]2Oc3c(NC(=O)c4nc5ccccc5s4)cccc3C(=O)N([C@@H](C)CO)C[C@@H]2C)cc1 | -1 | 24 | 4 | . | . | . | .
CCCC#Cc1ccc2c(c1)O[C@@H](CN(C)Cc1ccc3c(c1)OCO3)[C@@H](C)CN([C@@H](C)CO)S2(=O)=O | -75 | 126* | 11 | 89 | 103* | 29 | 105*
C[C@H]1CCCCO[C@@H](CN(C)C(=O)Cc2ccccc2)[C@@H](C)CN([C@@H](C)CO)C(=O)c2cc(NS(=O)(=O)c3ccc(Cl)cc3)ccc2O1 | -65 | 101* | 5 | 109* | 80 | -23 | 17
N#C[C@H]1[C@@H](c2ccc(C#CC3CCCCC3)cc2)[C@H](CO)N1C(=O)Cc1ccccn1 | -34 | 100* | 17 | 101* | 104* | -33 | 81*
C[C@H](NC(=O)C[C@H]1C=C[C@H](NC(=O)C2CCOCC2)[C@H](CO)O1)c1ccccc1 | 2 | 98* | -2 | -13 | -77 | -3 | -14
